# Laboratory results from the supplement of paper PMC10105736.
# Unmarked numbers belong to inactive results.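 Rule for the calls: active = MAPPIT score above the 99th percentile of random reference set scores in the same batch; inactive = at or below it.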
# B1: hpo (protein)
# chain: MSEPEVTSVVDMKSPNISSSCSFFKLKKLSEESLLQPPEKVFDIMYKLGEGSYGSVYKAVHKESSSIVAIKLVPVESDLHEIIKEISIMQQCDSPYVVRYYGSYFKQYDLWICMEYCGAGSVSDIMRLRKKTLTEDEIATILSDTLQGLVYLHLRRKIHRDIKAANILLNTEGYAKLADFGVAGQLTDTMAKRNTVIGTPFWMAPEVIEEIGYDCVADIWSLGITALEMAEGKPPYGEIHPMRAIFMIPQKPPPSFREPDRWSTEFIDFVSKCLVKEPDDRATATELLEHEFIRNAKHRSILKPMLEETCAIREQQRANRSFGGVLAASQAKSLATQENGMQQHITDNAFMEDPGTLVPEKFGEYQQSSASDATMIAHAEQGVDEGTLGPGGLRNLSKAAAPAAASSAASPLDMPAVDSGTMVELESNLGTMVINSDSDDSTTAKNNDDQKPRNRYRPQFLEHFDRKNAGDGRGDEKPIATEYSPAAAEQQQQQQQQQQQQQQDEQHLASGANDLNNWEHNMEMQFQQISAINQYGLQQHQQQQQVLMAYPLMNEQLIALNNQPNLLLSNAAPMGQQGIPAAAPAQPPPAYQNQHMHTQSHAYVEGEFEFLKFLTFDDLNQRLCNIDHEMELEIEQLNKKYNAKRQPIVDAMNAKRKRQQNINNNLIKI
# B2: Csp (protein)
# chain: MSAPGMDKRKLSTSGDSLYEILGLPKTATGDDIKKTYRKLALKYHPDKNPDNVDAADKFKEVNRAHSILSNQTKRNIYDNYGSLGLYIAEQFGEENVNAYFVVTSPAVKAVVICCAVITGCCCCCCCCCCCNFCCGKFKPPVNESHDQYSHLNRPDGNREGNDMPTHLGQPPRLEDVDLDDVNLGAGGAPVTSQPREQAGGQPVFAMPPPSGAVGVNPFTGAPVAANENTSLNTTEQTTYTPDMVNQKY
# B3: Archease (protein)
# chain: MEVEFSRENFLLPEMKYEYLDHTADVQIHGWGSSLKEAFEQCGVAMFGYMTELDYVSVEQCFEIEAHGDDLESLLFHFLDELLFLFSAEPYLVCKKLEITKFDVENFEISCHCYGEPFELGKHPQGTEVKAITYSAMQIIQDVEASNYEVFVIIDI
# B4: Lap1 (protein)
# chain: MPLLSKCFPCFKFKREEVIDKLDYSNTPLTDFPEVWQHERTLEELYLSTTRLQALPPQLFYCQGLRVLHVNSNNLESIPQAIGSLRQLQHLDLNRNLIVNVPEEIKSCKHLTHLDLSCNSLQRLPDAITSLISLQELLLNETYLEFLPANFGRLVNLRILELRLNNLMTLPKSMVRLINLQRLDIGGNEFTELPEVVGELKSLRELWIDFNQIRRVSANIGKLRDLQHFEANGNLLDTLPSELSNWRNVEVLSICSNSLEAFPFSVGMLKSLVTFKCESNGLTELPDSISYLEQLEELVLSHNKLIRLPSTIGMLRSLRFLFADDNQLRQLPDELCSCQQLSVLSVANNQLSALPQNIGNLSKMKVLNVVNNYINALPVSMLNLVNLTSMWLSDNQSQPLVPLQYLDASTKTQLTCFMLPQVTFKMNSIQAQQQAQEQYEFVYANQQQPHASPSRRICFAEEATILSNAKAQPAPNYPSFVAAPPTPTPDQMAGSVRLMRSPTPYPKELRQMSKYVRQAQAATSSANASEVREARVVTNGQIHCDSNNANQDVVDQATTSAIYGIAPETTHIYGVYQQPQQMAHPVPTQEYYGLPLVNYEAHYQQLYVEANTPLPTTHLNGDQDYELQPLQQQPMQQQALPTPRLEPPPYHIARVYTKKTPEDLNLYESMRQRKQQQQLQEQTIYQDALNSNSNFKTTAIGAQDVEESVDQLDYQNNISNNLEPNPEEEDQELDDTMSQHSLNSTATNNTSKASHKKSTWIFGVHKNPTVKQVTLKWENSIGFDIAELLNQVGIFVSSITPNTNAARLLNLNDKLLEIDGYDLTNANLSDAKRVLLNCGTVMNIMLSRK
# B5: Cyp12a4 (protein)
# chain: MLKVRSALSLIQSQKATLSLATQKRWQTNVATAEAREDSEWLQAKPFEQIPRLNMWALSMKMSMPGGKYKNMELMEMFEAMRQDYGDIFFMPGIMGNPPFLSTHNPQDFEVVFRNEGVWPNRPGNYTLLYHREEYRKDFYQGVMGVIPTQGKPWGDFRTVVNPVLMQPKNVRLYYKKMSQVNQEFVQRILELRDPDTLEAPDDFIDTINRWTLESVSVVALDKQLGLLKNSNKESEALKLFHYLDEFFIVSIDLEMKPSPWRYIKTPKLKRLMRALDGIQEVTLAYVDEAIERLDKEAKEGVVRPENEQSVLEKLLKVDRKVATVMAMDMLMAGVDTTSSTFTALLLCLAKNPEKQARLREEVMKVLPNKNSEFTEASMKNVPYLRACIKESQRLHPLIVGNARVLARDAVLSGYRVPAGTYVNIVPLNALTRDEYFPQASEFLPERWLRSPKDSESKCPANELKSTNPFVFLPFGFGPRMCVGKRIVEMELELGTARLIRNFNVEFNYPTENAFRSALINLPNIPLKFKFIDLPN
# B6: CG1307 (protein)
# chain: MGDKLLDPTQIINGLAVMLSFFVGYRYALKRGDAKDSVTEGAATPFSQESSVSSGSEASVSDKGYGGLNDNFKMVLVVRNDLKMGKGKIAAQCGHGAVGAYQRAVVRTPRLLRSWENCGCAKIAVRVESEAELMAIKKEAERQQLNTCLIRDAGRTQIEANSKTVLAVGPAAAADIDRVTGHLKLL
# Experiments:
# Assay in all cases: MAPPIT interaction score (arbitrary units); higher = stronger binary interaction signal, active = hit call of the paper
# RpS20 = conditions: MAPPIT configuration: N-N; pair source set: Curagen_low_conf
# hpo = conditions: pair source set: Lit-BM-16
# yki = conditions: pair source set: Lit-BM-16
# RpS10b = conditions: MAPPIT configuration: N-N; pair source set: DPIM
# RpL35A = conditions: MAPPIT configuration: N-N; pair source set: Finley_Y2H
# RpL12 = conditions: MAPPIT configuration: N-N; pair source set: Lit-BS-16
# RpL37A = conditions: MAPPIT configuration: N-N; pair source set: Curagen_high_conf
# RpLP2 = conditions: MAPPIT configuration: N-N; pair source set: Finley_Y2H
# 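Note: HEK293T cells with Epo stimulation, STAT-responsive firefly luciferase reporter, fold induction versus unstimulated cells divided by the larger fold induction of two negative controls lacking either bait or prey.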
binder,measurement,setting,value
B1,MAPPIT interaction score,RpS20,2.67 (active)
same,MAPPIT interaction score,hpo; MAPPIT configuration: N-C,1.43
same,MAPPIT interaction score,hpo; MAPPIT configuration: N-N,-0.987
same,MAPPIT interaction score,yki; MAPPIT configuration: N-C,-0.198
same,MAPPIT interaction score,yki; MAPPIT configuration: N-N,-0.76
B2,MAPPIT interaction score,RpS10b,1.05
B3,MAPPIT interaction score,RpL35A,-0.294
B4,MAPPIT interaction score,RpL12,-0.0144
B5,MAPPIT interaction score,RpL37A,-0.0129
B6,MAPPIT interaction score,RpLP2,0.942
